This is a sample that favours compounds with a hit; in the whole collection about 12% have one here.
Sm TGR block – blocks Schistosoma mansoni thioredoxin glutathione reductase; Q962Y6; purified TGR, DTNB reduction, TNB absorbance 405 nm; Potency, µM (titrated, usually from 114 µM), usual class: inhibitors; 3% of 360,000 active; further: nearly all actives have a fitted effect of over 60% in size
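First, TGR (20 nM dispensed) and NADPH were mixed with compound. Second, a 15 min room-temperature incubation followed. Third, further NADPH and then DTNB were added to start the reaction. Finally, TNB absorbance was monitored kinetically.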
SARS PLP yeast – blocks SARS-CoV papain-like protease in a yeast assay; Potency, µM (series often up to 32.9 µM), actives largely listed as activators; 0.19% of 330,000 active; S. cerevisiae expressing SARS-CoV PLpro, growth rescue; calls by dose curve; further: nearly all actives have a fitted effect of over 55% in size
Pf growth 96h – inhibits malaria parasite growth, 96 h. P. falciparum luciferase reporter growth, 96 h. Potency, µM (series often up to 28.7 µM), most hits filed as inhibitors. 6.9% of 320,000 active
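Readout is luminescence from an integrated firefly luciferase in P. falciparum. Red cells, 2% hematocrit and 0.05% parasitemia final, were cultured with compound through two parasite generations (96 hours) at 37 C, 5% CO2.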
Pf growth 48h – P. falciparum growth inhibition at 48 hours (one generation) | P. falciparum luciferase growth in erythrocytes, 48 h | 5.9% of 310,000 active | Potency, µM (series often up to 28.7 µM), most hits filed as inhibitors
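Erythrocytes infected with P. falciparum carrying an integrated firefly luciferase reporter (2% hematocrit, 0.1% parasitemia final) were exposed to compounds in RPMI 1640 with 0.5% Albumax at 37 C, 5% CO2. Growth inhibition was scored as reduced luminescence.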
Hits are given with their value; . = inactive; ? = inconclusive; / = no result shown; [ ] = remark or other dose. Unless noted, the call rests on the fitted dose curve; in most records, active means well fitted curve in the direction sought with a large enough effect; inconclusive means small, poorly fitted or top-dose-only effect, or another doubt; inactive means no such curve, though single readings can be large; an effect the other way counts as inactive or inconclusive.

SMILES	Sm TGR block	SARS PLP yeast	Pf growth 96h	Pf growth 48h
COc1cccc(CSc2nc3ccncc3n2CC(=O)Nc2ccc(OC)c(OC)c2OC)c1	.	/	/	/
CC1(C)CCN2CCC(C)(C)c3c(O)ccc1c32	2.8µM	.	.	?
O=C(c1ccccc1Cl)N1CCN(CCc2ccccn2)CC1	.	/	/	/
Cc1ccc(N2C(=O)NC(=O)C3(Cc4ccccc4N4CCN(c5ccccc5)CC43)C2=O)cc1 (stereo not drawn)	17.8µM	.	?	?
CCSc1nc2nc(C)cc(C)n2n1	.	.	12µM	.
CCN(CC)C(=O)CC(c1ccc(OC)cc1)c1c(OC)cc(OC)c2ccc(=O)oc12 (stereo not drawn)	.	.	?	10.4µM
Cc1ccc(C(=O)N2CC(=O)Nc3ccc(F)cc3C2c2ccc(F)cc2)cc1[N+](=O)[O-] (stereo not drawn)	.	.	.	?
COc1ccc(-c2nnc(SCC(=O)NCc3ccco3)n2C)cc1	45µM	.	.[5.75 µM]	.
CC(C)CCNC(=O)c1onc(CSc2ccc(Cl)cc2)c1C(=O)NCCC(C)C	.	.	?	?
CC(=O)c1cc(C(C)=O)c(C)nc1C	.	.	1.9µM	.
CCOc1ccc(NC(=O)CN(C)S(=O)(=O)c2ccc3c(c2)c(=O)n(C)c(=O)n3C)cc1	.	/	/	/
CCCCN(CC)CCNC(=O)Cn1c(=O)c2cccn2c2cccnc21	.	/	/	/
Cc1ccc(S(=O)(=O)N(CC(=O)c2ccc(Cl)cc2)C(=O)N2CCN(C)CC2)cc1	.	.	.	.
O=C(O)C=C(Br)Br	50.1µM	.	.	.
Cc1cc(N2CCN(c3ccc([N+](=O)[O-])c4cccnc34)CC2)c2ccccc2n1	.	.	7.38µM	.
Cc1oc2cc3oc(=O)c(CCC(=O)NCCCN4CCOCC4)c(C)c3cc2c1C	.	.	?	.
COc1ccccc1NCCC(=O)OCC(=O)Nc1cc([N+](=O)[O-])ccc1F	/	.	/	/
CCN(CC)C(=O)CC(c1cc(OC)c(OC)c(OC)c1)c1c(OC)cc(OC)c2c(-c3ccccc3)cc(=O)oc12 (stereo not drawn)	.	.	4.15µM	4.65µM
CC[N+](C)(C)Cc1ccccc1Br	.	.	3.22µM	?
CCCCN(Cc1ccccc1)S(=O)(=O)c1cc(Br)cc2c1N(C(C)=O)C(C)C2 (stereo not drawn)	.	.	/	11.7µM
O=C(NC1CC(=O)N(c2ccc(F)cc2)C1)C1CCCC1 (stereo not drawn)	.	/	/	/
O=C(CCC(=O)c1cccs1)OCc1ccc([N+](=O)[O-])cc1	.	.	.	.
Cc1ccc2c(c1)C1CN(C)CCC1N2C(=O)Cc1cccs1 (stereo not drawn)	.	.	0.93µM	?
COc1ccc(C(=O)c2cnc3ccccc3c2-c2ccccc2)cc1	.	.	?	?
O=C(NCC1CCCO1)C1CC(=O)N(c2ccc(Cl)cc2)C1 (stereo not drawn)	.	.	.	.
SMILES	Sm TGR block	SARS PLP yeast	Pf growth 96h	Pf growth 48h
COc1cccc(NC(=S)NC(=O)/C=C/c2ccco2)c1	10µM	.	.	.
CCCCOc1ccc(C2C(=O)N(C3CCCCC3)CC(=O)N2CCCC)cc1 (stereo not drawn)	.	/	/	/
CCn1c(SCC(=O)Nc2ccccc2)nc2c1c(=O)n(C)c(=O)n2C	.	.	11.7µM	.
Fc1ccc(-c2noc3ncnc(Nc4ccc(F)cc4F)c23)cc1	.	/	/	/
CSc1ncc(Cl)c(C(=O)Nc2c(C)cccc2C)n1	.	.	4.15µM	.
CC(=O)N1c2c(cc(Br)cc2S(=O)(=O)NCc2cccnc2)CC1C (stereo not drawn)	.	.	.	.
Cc1cc2c(n1-c1ccc(C(=O)O)cc1)CCCCC2	25.1µM	.	.	.
COc1ccc(OC)c2sc(N3CCN(C(=O)c4ccc5ncsc5c4)CC3)nc12	.	.	?	12µM
CC(C)(CN1CCC(Cc2ccccc2)CC1)NS(=O)(=O)c1ccccc1	.	.	.	12µM
Cc1ccc(CN2CC(=O)N3[C@H]4c5cc(C)ccc5OC[C@@H]4[C@H](c4ccccc4)[C@]3(C)C2=O)cc1	.	.	.	5.86µM
Cc1ccc(Sc2ccc(N3CCC(C(=O)Nc4ccc(C)c(F)c4)CC3)nn2)cc1	.	/	/	/
COc1cc2c(cc1OC)C(COc1ccc(C(C)C)cc1)N(C(=O)c1ccc(S(=O)(=O)N3CCCC3)cc1)CC2 (stereo not drawn)	.	/	/	/
CC(C)CN1C(=O)CC(Sc2ccccc2C(=O)O)C1=O (stereo not drawn)	?	.	/	.
Cc1ccccc1C(=O)Nc1ccc(OCc2cc(=O)n3ccccc3n2)cc1	.	/	/	/
Cc1nc2ccn(Cc3cccnc3)c(=O)c2cc1C(=O)NCc1ccccc1	.	/	/	/
CCCCn1nc(C(=O)N(CC(C)C)c2c(N)n(CCCC)c(=O)[nH]c2=O)c2ccccc2c1=O	.	.	.	.
CCc1ccc(-n2c(CCC(=O)O)ccc2-c2cccs2)cc1	3.5µM	/	/	/
CC(Oc1coc(CN2CCN(C(=O)c3ccco3)CC2)cc1=O)c1ccccc1 (stereo not drawn)	.	.	.	.
COc1ccc(Cc2nnc(SCC(=O)NCc3ccco3)o2)cc1	50µM	.	/	.
CCOc1cccc2sc(N3CCN(C(=O)c4ccc5ncsc5c4)CC3)nc12	.	.	12µM	?
Cn1c(SCC(=O)Nc2cc(Cl)cc(Cl)c2)nnc1-c1ccc2nonc2c1	18µM	.	.	?
CC(C)N1C(=O)CC(Nc2cccc3cccc(N)c23)C1=O (stereo not drawn)	?	.	.	.
O=C(/C=C/c1ccco1)NC(=S)Nc1cccc(C(=O)O)c1	4.47µM	.	?	/
O=C(Nc1ccc(Cl)c(S(=O)(=O)N2CCOCC2)c1)C1=NN(c2ccccc2)C(=O)CC1	/	.	/	/
